# From PubChem BioAssay
# The source made the active and inactive calls. Unless noted, the rule behind the calls is not given here.
# Tests used:
# [1] = compounds binding Alexa647 anti-His antibody – biochemical, small-molecule microarray, 635 nm fluorescence, artefact control for SMM control protein annotation, primary screen (AID 1128); settings: higher = more signal;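 note: score merges feature fluorescence with signal-to-noise for each printed compound spot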
# [2] = system: Human papillomavirus type 1a E7 protein (residues 1-88); assay: HPV1a E7 small-molecule binders, primary screen, biochemical, small-molecule microarray, residues 1-88, 635 nm (AID 1129); settings: small-molecule microarray binding, fluorescence 635 nm; higher = more signal
# [3] = target: Focal adhesion kinase 1 (Homo sapiens) (UniProt Q05397); assay: PTK2 protein binding on printed compound slides – biochemical, small-molecule microarray, 635/667 nm fluorescence, BSA, DTT, primary screen (AID 1130); settings: 635 nm fluorescence, higher = more signal;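 note: composite of spot emission at 667 nm and signal to noise over triplicate slides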
# Chain of Focal adhesion kinase 1 (Homo sapiens) (Q05397 whole entry, looked up): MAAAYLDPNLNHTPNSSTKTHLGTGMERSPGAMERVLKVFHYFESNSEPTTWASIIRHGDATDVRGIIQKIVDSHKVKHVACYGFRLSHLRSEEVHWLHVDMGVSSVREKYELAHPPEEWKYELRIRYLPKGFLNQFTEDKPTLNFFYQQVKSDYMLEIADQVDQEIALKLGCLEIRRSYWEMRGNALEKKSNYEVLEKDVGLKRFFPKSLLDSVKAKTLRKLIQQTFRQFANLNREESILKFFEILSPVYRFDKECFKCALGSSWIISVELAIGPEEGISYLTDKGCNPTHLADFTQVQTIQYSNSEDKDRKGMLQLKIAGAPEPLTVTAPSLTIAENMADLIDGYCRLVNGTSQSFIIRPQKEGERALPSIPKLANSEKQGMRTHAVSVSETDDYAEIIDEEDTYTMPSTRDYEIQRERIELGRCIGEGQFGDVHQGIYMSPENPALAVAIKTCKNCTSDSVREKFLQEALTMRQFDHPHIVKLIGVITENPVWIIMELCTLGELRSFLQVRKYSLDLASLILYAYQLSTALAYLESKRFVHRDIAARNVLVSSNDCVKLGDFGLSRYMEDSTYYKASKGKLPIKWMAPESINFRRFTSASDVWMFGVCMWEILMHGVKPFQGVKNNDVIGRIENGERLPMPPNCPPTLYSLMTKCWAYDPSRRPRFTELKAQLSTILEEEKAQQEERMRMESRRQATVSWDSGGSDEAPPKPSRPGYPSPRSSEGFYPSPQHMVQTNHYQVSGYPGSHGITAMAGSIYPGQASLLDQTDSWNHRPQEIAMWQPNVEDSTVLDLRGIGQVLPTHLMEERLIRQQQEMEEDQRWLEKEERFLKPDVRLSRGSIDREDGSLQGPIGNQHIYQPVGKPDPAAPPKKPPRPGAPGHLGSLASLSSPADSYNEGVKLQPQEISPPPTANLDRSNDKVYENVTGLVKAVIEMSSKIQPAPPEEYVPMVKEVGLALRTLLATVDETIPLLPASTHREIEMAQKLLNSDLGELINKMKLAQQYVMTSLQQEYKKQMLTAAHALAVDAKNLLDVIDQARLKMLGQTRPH
# [4] = system: Fibrinogen (Alexa647-labelled); assay: Alexa647-fibrinogen binding to printed small molecules – biochemical, small-molecule microarray, 635/667 nm fluorescence, artefact control for SMM control-protein annotation, profiling panel (AID 1131); settings: fibrinogen-A647 binding fluorescence, higher = more signal;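 note: z-score merges 667 nm fluorescence with per-spot signal-to-noise over triplicate slides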
# [5] = target: Follistatin (Homo sapiens) (UniProt P19883); assay: FST protein binding to printed compounds – biochemical, small-molecule microarray, 635/667 nm fluorescence, primary screen (AID 1132); settings: 635 nm fluorescence, higher = more signal
# Chain of Follistatin (Homo sapiens) (P19883 whole entry, looked up): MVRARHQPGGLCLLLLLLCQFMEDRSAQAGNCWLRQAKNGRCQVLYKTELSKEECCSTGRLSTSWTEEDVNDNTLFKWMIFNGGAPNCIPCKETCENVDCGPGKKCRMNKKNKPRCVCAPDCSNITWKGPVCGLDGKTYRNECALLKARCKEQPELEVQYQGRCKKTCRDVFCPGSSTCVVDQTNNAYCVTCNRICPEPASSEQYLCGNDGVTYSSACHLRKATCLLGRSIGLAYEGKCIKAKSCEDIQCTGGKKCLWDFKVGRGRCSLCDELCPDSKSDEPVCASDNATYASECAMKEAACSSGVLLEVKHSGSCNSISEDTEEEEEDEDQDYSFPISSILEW
# [6] = target: Fibroblast growth factor 2 (Homo sapiens) (UniProt P09038); assay: basic fibroblast growth factor binding to printed compounds – biochemical, small-molecule microarray, 635/667 nm fluorescence, primary screen (AID 1133); settings: FGF2, fluorescence 635/667, higher = more signal
# Chain of Fibroblast growth factor 2 (Homo sapiens) (P09038 whole entry, looked up): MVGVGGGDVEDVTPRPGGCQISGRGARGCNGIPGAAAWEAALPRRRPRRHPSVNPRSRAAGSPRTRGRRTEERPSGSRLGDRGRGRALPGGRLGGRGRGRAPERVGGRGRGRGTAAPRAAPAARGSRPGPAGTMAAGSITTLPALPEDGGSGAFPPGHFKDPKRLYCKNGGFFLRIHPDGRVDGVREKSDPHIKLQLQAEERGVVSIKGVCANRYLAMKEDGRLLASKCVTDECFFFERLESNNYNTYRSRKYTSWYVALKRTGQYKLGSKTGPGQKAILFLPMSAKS
# [7] = JC-1 mitochondrial potential readout, lung cancer cells – cell-based, A549, JC-1 fluorescence, basal, 24 h, 100 nL, profiling panel (AID 1138); settings: higher = more signal;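 note: A549 lung adenocarcinoma cells under basal conditions with no added stimulus; test concentration not given here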
# Lefty1 = Lefty1 protein binding to printed compounds – biochemical, small-molecule microarray, 635/667 nm fluorescence, primary screen (AID 1139); settings: fluorescence 635/667, higher = more signal
# [8] = system: wheat germ agglutinin (Triticum aestivum), Alexa647-labelled; assay: Alexa647-WGA lectin binding to printed small molecules – biochemical, small-molecule microarray, 635/667 nm fluorescence, artefact control for SMM control-protein annotation, profiling panel (AID 1140); settings: WGA-A647 binding, 635 nm fluorescence, higher = more signal;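 note: score merges 667 nm feature emission with signal to noise over triplicate slides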
# [9] = target: Luciferin 4-monooxygenase (Photinus pyralis) (UniProt P08659); assay: inhibition of purified Photinus pyralis luciferase – biochemical, luminescence, purified enzyme, 2006 set, primary screen (AID 1141); settings: purified firefly luciferase, SteadyGlo luminescence, 30 min; higher = more signal, called active from +8 up or from −8 down;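 note: cell-free assay with purified firefly luciferase at 100 ng per well in PBS; test concentration not given here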
# Chain of Luciferin 4-monooxygenase (Photinus pyralis) (P08659 whole entry, looked up): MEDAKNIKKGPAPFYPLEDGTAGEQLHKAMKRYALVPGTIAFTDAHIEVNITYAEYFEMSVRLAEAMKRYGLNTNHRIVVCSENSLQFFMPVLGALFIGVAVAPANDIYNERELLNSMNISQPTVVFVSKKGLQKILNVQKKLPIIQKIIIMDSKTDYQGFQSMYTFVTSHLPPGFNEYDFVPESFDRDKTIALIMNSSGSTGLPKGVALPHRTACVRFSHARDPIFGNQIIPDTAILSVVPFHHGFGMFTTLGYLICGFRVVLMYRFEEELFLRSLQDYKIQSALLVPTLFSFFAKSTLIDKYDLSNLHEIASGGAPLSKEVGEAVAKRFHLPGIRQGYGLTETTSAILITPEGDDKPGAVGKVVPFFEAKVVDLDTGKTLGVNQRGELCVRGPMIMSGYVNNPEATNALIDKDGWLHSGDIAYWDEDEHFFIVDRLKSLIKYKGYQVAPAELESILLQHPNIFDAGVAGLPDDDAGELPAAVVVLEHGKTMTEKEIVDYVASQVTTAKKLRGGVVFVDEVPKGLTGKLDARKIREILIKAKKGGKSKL
# [10] = system: Wnt5a (protein binding on small-molecule microarray); assay: small molecules binding Wnt5a protein – biophysical, small-molecule microarray, 635/667 nm fluorescence, primary screen (AID 1142); settings: 635 nm fluorescence, higher = more signal;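 note: fluorescence read at 667 nm with signal to noise per printed feature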
# [11] = ATP-based viability of Huh7 replicon cells – cell-based, CellTiter-Glo luminescence, basal, 48 h, cytotoxicity control for HCV replication inhibitor project, primary screen (AID 1143); settings: higher = more signal, called active from +8 up or from −8 down;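 note: Huh7 hepatoma cells carrying a hepatitis C replication reporter with no stimulus; test concentration not given here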
# [12] = Pseudomonas biofilm growth suppression – PAO1 strain, BacTiter-Glo luminescence, LB-PBS, primary screen (AID 1144); settings: P. aeruginosa PAO1 biofilm, 12 h, higher = more signal
# [13] = basal CRE-LacZ reporter activity in PC12 – cell-based, unstimulated, primary screen (AID 1145); settings: no forskolin, luminescence, 4.5 h, higher = more signal, called active from +8 up or from −8 down
# [14] = forskolin-driven CRE-LacZ activity in PC12 – cell-based, CRE-LacZ reporter, forskolin-stimulated, primary screen (AID 1146); settings: luminescence, 4.5 h, higher = more signal, called active from +8 up or from −8 down;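 note: PC12 cells with 6xCRE LacZ reporter stimulated by forskolin 10 µM; beta-galactosidase reporter signal reflecting CREB driven transcription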
# [15] = target: Streptavidin (Streptomyces avidinii) (UniProt P22629); assay: compounds binding control protein streptavidin – biophysical, small-molecule microarray, 635/667 nm fluorescence, artefact control for SMM compound annotation, primary screen (AID 1147); settings: higher = more signal;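 note: signal reflects streptavidin binding to arrayed compounds as a control protein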
# Chain of Streptavidin (Streptomyces avidinii) (P22629 whole entry, looked up): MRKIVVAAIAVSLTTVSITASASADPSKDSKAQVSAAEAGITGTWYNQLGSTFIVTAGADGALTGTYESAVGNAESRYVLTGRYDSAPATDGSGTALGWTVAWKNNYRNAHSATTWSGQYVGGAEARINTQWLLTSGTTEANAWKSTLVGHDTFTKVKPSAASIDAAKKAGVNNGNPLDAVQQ
# [16] = probe aInhba binding on compound microarray – biochemical, small-molecule microarray, 635/667 nm fluorescence, primary screen (AID 1148); settings: higher = more signal;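 note: score merges 667nm spot fluorescence with signal-to-noise for antibody binding to printed compounds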
# Torsin-1A (Homo sapiens) [17] = target: Torsin-1A (Homo sapiens) (UniProt O14656); assay: TOR1A wild-type binding on microarray – cell lysate, small-molecule microarray, lysate, 635/667 nm, primary screen (AID 1149); settings: COS7 hTOR1A-WT lysate, 635 nm fluorescence, higher = more signal
# Chain of Torsin-1A (Homo sapiens) (O14656 whole entry, looked up): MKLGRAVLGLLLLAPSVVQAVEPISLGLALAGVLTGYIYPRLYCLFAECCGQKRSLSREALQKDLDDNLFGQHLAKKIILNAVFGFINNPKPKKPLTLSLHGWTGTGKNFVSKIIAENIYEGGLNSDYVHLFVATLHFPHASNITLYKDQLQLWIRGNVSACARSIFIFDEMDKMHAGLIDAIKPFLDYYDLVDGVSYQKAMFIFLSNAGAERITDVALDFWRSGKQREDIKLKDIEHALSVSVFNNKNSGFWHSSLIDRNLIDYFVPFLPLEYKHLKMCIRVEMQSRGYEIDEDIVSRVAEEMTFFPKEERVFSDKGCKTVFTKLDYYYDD
# Torsin-1A (Homo sapiens) [18] = target: Torsin-1A (Homo sapiens) (UniProt O14656); assay: torsin A mutant lysate binding on microarrays – cell lysate, small-molecule microarray, COS7 lysate, 635/667 nm fluorescence, primary screen (AID 1150); settings: COS7 hTOR1A mutant lysate, 635 nm fluorescence, higher = more signal;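 note: score pools 667 nm emission and signal to noise measuring lysate protein binding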
# [19] = system: Sonic hedgehog protein (Shh); assay: Sonic hedgehog microarray binding compounds – biochemical, small-molecule microarray, 635/667 nm fluorescence, primary screen (AID 1151); settings: 635 nm fluorescence, higher = more signal;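 note: Shh protein binding to compounds spotted on small-molecule microarray slides; score combines spot fluorescence intensity with signal-to-noise across triplicate slides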
SMILES,composite z-score [1],composite z-score [2],composite z-score [3],composite z-score [4],composite z-score [5],composite z-score [6],z-score [7],composite z-score (Lefty1),composite z-score [8],z-score [9],composite z-score [10],z-score [11],z-score [12],z-score [13],z-score [14],composite z-score [15],composite z-score [16],composite z-score (Torsin-1A (Homo sapiens) [17]),composite z-score (Torsin-1A (Homo sapiens) [18]),composite z-score [19]
C=CCOC(=O)[C@@H]1[C@H]2C(=O)O[C@H](c3ccccc3)[C@H](c3ccccc3)N2[C@H](c2ccc(OCCOC(=O)[C@@H]3C[C@@H]4C(=O)NCC(=O)N4[C@@H]3c3cccc(OCCO)c3)cc2)[C@@]12C(=O)Nc1ccc(I)cc12,1.26,1.17,0.259,0.615,1.32,1.31,-1.21,0.914,0.449,-0.408 (inactive),1.02,0.0025 (inactive),-0.0754 (inactive),-0.545 (inactive),-0.844 (inactive),-0.0506,0.458,1.56,1.17,2.1
O=C(CS)NCCCCCCNC(=O)[C@H]1C[C@H]2C(=O)N3CCC[C@H]3C(=O)N2[C@H]1c1cccc(OCCO)c1,1.7,1.23,0.615,0.0353,1.28,1.19,-0.145,0.731,0.658,-0.135 (inactive),0.35,-0.521 (inactive),-0.357 (inactive),0.549 (inactive),0.581 (inactive),0.359,-0.0917,0.536,1.31,1.52
O=C(CS)NCCCCCCNC(=O)[C@H]1C[C@H]2C(=O)NCC(=O)N2[C@H]1c1ccc(O)cc1,0.0346,-0.591,0.147,-0.634,1.11,0.697,0.139,-0.0467,-0.223,-0.199 (inactive),-0.319,0.0181 (inactive),-0.333 (inactive),0.692 (inactive),0.551 (inactive),-0.406,-0.188,-0.21,-0.14,0.518
COCCOC(=O)N1C(=O)[C@@]2(c3cc(C#CCC(C(=O)OC)C(=O)OC)ccc31)[C@H](C(=O)N1CCN(c3ncccn3)CC1)[C@H]1C(=O)O[C@H](c3ccccc3)[C@H](c3ccccc3)N1[C@@H]2c1ccc(OCCO)cc1,1.61,1.19,0.21,0.993,1.24,1.2,-1.31,0.733,0.945,-0.59 (inactive),0.148,-3.18 (inactive),-1.66 (inactive),-1.83 (inactive),-1.08 (inactive),0.392,-0.0221,0.2,0.542,1.3
[N-]=[N+]=NCc1ccccc1C[C@]1(C(=O)O)N=C(c2ccc(OCCCO)cc2)O[C@H]1c1ccccc1CN=[N+]=[N-],1.25,1.03,0.378,1.02,0.879,0.157,0.0653,-0.8,1.08,-1.49 (inactive),-0.0602,-1.42 (inactive),-0.046 (inactive),2.87 (inactive),2.69 (inactive),1.66,0.0342,0.171,0.48,-0.0214
CCCC[C@@H]1C[C@H]1[C@@H](NC(=O)c1ccc(-c2ccccc2)cc1)c1ccc(-c2ccccc2)cc1,0.0916,0.481,0.504,0.348,1.37,0.271,0.738,0.971,0.249,0.779 (inactive),0.198,-2.94 (inactive),0.0911 (inactive),0.394 (inactive),1.7 (inactive),0.305,0.0111,0.0287,-0.0963,2.02
COCCOC(=O)N1C(=O)[C@@]2(c3cc(C#CCNC(N)=O)ccc31)[C@H](c1ccccc1OCCO)N1[C@H](c3ccccc3)[C@H](c3ccccc3)OC(=O)[C@H]1[C@@H]2C(N)=O,0.208,1.15,0.189,0.963,1.25,0.917,-1.24,0.782,0.305,-0.868 (inactive),0.116,-0.895 (inactive),0.287 (inactive),0.802 (inactive),5.24 (inactive),0.234,0.0422,0.198,0.41,1.8
C=CCC(OC(C)=O)[C@@H]1[C@@H](N(Cc2cc3ccccc3o2)C(=O)c2ccc(C)cc2)c2cc(OCCCO)ccc2N1C(=O)c1ccc2ccccc2c1 (stereo not given in full),0.192,-0.409,0.281,0.257,0.503,0.286,1.24,0.217,0.32,-1.76 (inactive),0.132,0.0491 (inactive),-0.571 (inactive),3.93 (inactive),0.697 (inactive),0.0282,-0.0963,-0.353,-0.0172,0.218
CCCCC=C[C@@H](NC(=O)c1ccc(C(=O)OC)cc1)c1ccccc1,0.59,1.05,0.694,0.875,0.293,0.0889,0.769,0.335,0.658,1.73 (inactive),0.301,-2.79 (inactive),0.806 (inactive),-0.185 (inactive),1.11 (inactive),0.994,0.143,-0.225,0.241,0.185
CC(=O)C1=CCC(c2ccccc2)N(S(=O)(=O)c2ccc(C)cc2)C1 (stereo not given),1.8,1.19,0.362,0.757,0.798,-0.194,-1.16,0.176,1.21,1.6 (inactive),-0.004,-1.06 (inactive),-0.65 (inactive),-0.116 (inactive),0.151 (inactive),1.69,-0.0087,0.911,1.55,-0.194
